# Data reported in PubChem BioAssay (NCI).
# This is part of a sample that, as a whole, favours compounds with a hit. Of some 83,000 tested, about 20% had one in any assay.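 Interpretation: 100, growth as untreated; towards 0, rising growth inhibition; 0, no net growth; 0 to -100, cell death. Compounds scoring below 10 were considered active.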 A number with no mark means an inactive call. Activity calls are given as the source filed them.
# Test system: MDA-MB-468 breast
# Test: NCI-60 one-dose screen, 48 h (100 = growth as untreated, 0 = no growth, -100 = all killed)
# Settings: 10 µM unless noted
row,Compound,growth
1,CC[C@@](C)(NC(=O)C(C)(C)NC(=O)[C@@H](NC(=O)[C@@H]1CCCN1C(=O)C(C)(C)NC(=O)[C@H](CC(C)C)NC(=O)CNC(=O)C(C)(C)NC(=O)[C@@H](NC(=O)C(C)(C)NC(=O)[C@H](CCC(N)=O)NC(=O)[C@H](C)NC(=O)C(C)(C)NC(=O)[C@H](C)NC(=O)C(C)(C)NC(=O)[C@H](C)NC(=O)C(C)(C)NC(C)=O)C(C)C)C(C)C)C(=O)N[C@@H](CCC(N)=O)C(=O)N[C@@H](CCC(N)=O)C(=O)N[C@H](CO)CC1CCCCC1,-10.9% [5 µM] (active)
2,O=C(Nc1ccc(Nc2ncnc3sc4c(c23)CCOC4)cc1)Nc1ccc(Cl)c(C(F)(F)F)c1,83.5%
3,COc1cc(C2CC(c3ccc(Cl)cc3)=NN2C(C)=O)ccc1Oc1nc2c(c(=O)n(C)c(=O)n2C)n1C (stereo not drawn),76.6%
4,O=C(CCOCCNC(=O)COc1ccc2c(c1)OCC(c1ccc(F)cc1)C2=O)NCCCC(O)(P(=O)(O)O)P(=O)(O)O (stereo not drawn),106%
5,CCOC(=O)c1c(NC(=O)c2ccc(C(C)C)cc2)sc2c(CN(C)C)c(O)ccc12,-53.1% (active)
6,COc1ccc(C(=NN=C(N)N)c2ccc(OC)cc2)cc1,-17.7% (active)
7,C=CCn1c(SCC(=O)Nc2ccc(/C(C)=N\O)cc2)nnc1-c1cc(-c2ccccc2)nc2ccccc12,73%
8,C#CC[C@@H]1C[C@]2(C)[C@H]3CC[C@@H]4[C@H]5C(C(=C)C)CC[C@]5(C(=O)NCCCCN)CC[C@@]4(C)[C@]3(C)CC[C@H]2C(C)(C)[C@H]1OC(C)=O (stereo partly drawn),-53.7% (active)
